SMN2 splice up = enhancers of SMN2 splice variant expression | actives 2.8% (n = 210,000) | Potency, µM (titrated, usually from 46.1 µM), for inactives: at the top dose activity change, positive = activation, actives largely listed as activators | HEK293 SMN2-luciferase splicing reporter, luminescence, 30-36 h; further: % of control where 0% means no effect; nearly all actives have a fitted effect of over 55% in size
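HEK293 cells carry an SMN2 minigene-luciferase reporter in which exon 7 inclusion puts luciferase in frame. Cells were seeded at 2000 cells/well, attached for 10-12 hours, then exposed to compounds for 30-36 hours at 37C before ONE-Glo luminescence.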
ELG1 repair inh = ELG1-dependent DNA repair inhibition. HEK293T ELG1-luciferase reporter, luminescence, 16 h; DNA damage induced by 5-fluorouridine. actives 2.3% (n = 330,000). Potency, µM (highest dose often 46.1 µM), for inactives: top-dose activity change, negative = inhibition, most hits filed as inhibitors. AID 504467; further: on the % scale 0 is the no-effect control and ±100 the full control effect; nearly all actives have a fitted effect of over 55% in size
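Overnight (16 hr) co-exposure of 2,000 cells/well to 5-fluorouridine and compound at 37 °C preceded detection. Luciferase was quantified via ONE-Glo luminescence; loss of signal denotes inhibition.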
Rab9 promoter act = Rab9 promoter activation | actives 2.8% (n = 320,000) | Huh7 Rab9 promoter-luciferase reporter, luminescence, 24 h | Potency, µM (highest dose often 9.22 µM), for inactives: at the top dose activation, negative = inhibition, hits mostly activators; further: % of control where 0% means no effect; nearly all actives have a fitted effect of over 60% in size
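Measured in stably transfected Huh7 cells bearing a Rab9 promoter–luciferase construct: 24 h compound treatment at 37 °C, followed by luminescence detection.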
NPC1 prom act = activates the NPC1 promoter; Potency, µM (highest dose often 9.22 µM), without a hit: at the top dose activation, actives largely listed as activators; Huh7 NPC1 promoter luciferase reporter, 24 h; actives 2.4% (n = 320,000); AID 485313; further: % of control where 0% means no effect; nearly all actives have a fitted effect of over 60% in size
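Compounds in DMSO were transferred onto Huh7 NPC1-luciferase reporter cells pre-incubated 2 h; after 24 h at 37 °C, Amplite reagent was dispensed and luminescence recorded 10 min later.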
FLuc counter = firefly luciferase modulation, counter-screen for miR-21 project; P08659; purified FLuc, Km substrates, luminescence inhibition; Potency, µM (top dose mostly 57.5 µM), for inactives: at the highest dose activity change, negative = inhibition, most hits filed as inhibitors; actives 6.9% (n = 360,000); AID 588342;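 further: plate controls were vehicle for no effect and reference inhibitor for full effect; nearly all actives have a fitted effect of over 55% in size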
Target sequence (P08659 whole entry, looked up): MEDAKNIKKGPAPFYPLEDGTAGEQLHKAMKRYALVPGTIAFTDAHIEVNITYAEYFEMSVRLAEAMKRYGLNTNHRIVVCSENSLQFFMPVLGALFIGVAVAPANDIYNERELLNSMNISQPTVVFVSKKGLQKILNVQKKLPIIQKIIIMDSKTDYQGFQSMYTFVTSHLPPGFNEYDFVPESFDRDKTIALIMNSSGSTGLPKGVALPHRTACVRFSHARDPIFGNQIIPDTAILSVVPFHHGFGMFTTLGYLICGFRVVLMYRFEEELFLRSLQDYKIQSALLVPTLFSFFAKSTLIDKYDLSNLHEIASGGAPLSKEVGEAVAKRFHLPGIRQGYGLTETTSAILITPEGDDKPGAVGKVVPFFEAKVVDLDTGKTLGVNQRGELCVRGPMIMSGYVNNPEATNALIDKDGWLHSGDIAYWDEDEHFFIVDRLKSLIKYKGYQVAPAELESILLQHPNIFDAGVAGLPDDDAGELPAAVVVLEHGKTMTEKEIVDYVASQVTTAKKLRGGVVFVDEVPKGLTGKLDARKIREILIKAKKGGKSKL
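Purified P. pyralis luciferase (10nM final) with 10uM D-luciferin and 10uM ATP (Km levels) in 50mM Tris acetate pH 7.5, 10mM Mg acetate, 0.01% Tween-20, 0.05% BSA; qHTS 6-point titration, ~60 µM downward; luminescence read.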
ELG1 genotox = induces genotoxicity in HEK293T cells with luciferase-tagged ELG1 | Potency, µM (highest dose often 46 µM), without a hit: at the highest dose activity change, positive = activation, most hits filed as activators | actives 1.3% (n = 330,000) | HEK293T ELG1-luciferase reporter, luminescence, 16 h; further: % of control where 0% means no effect; nearly all actives have a fitted effect of over 60% in size
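16 hr compound incubation (37 °C, 5% CO2) of HEK293T cells carrying luciferase-tagged ELG1; luciferase then measured by ONE-Glo luminescence after 30 min at RT.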
Numbers without * were called inactive; u = inconclusive; x = no result shown. Hits are enriched below; roughly 9.2% of the tested compounds scored in any of these assays. The call rests on the fitted dose curve; in most records, active means well fitted curve in the direction sought with a large enough effect; inconclusive means small, poorly fitted or top-dose-only effect, or another doubt; inactive means no such curve, though single readings can be large; an effect the other way counts as inactive or inconclusive. Potency means the concentration at half of the fitted maximal effect.

SMILES	SMN2 splice up	ELG1 repair inh	Rab9 promoter act	NPC1 prom act	FLuc counter	ELG1 genotox
Cc1noc(NS(=O)(=O)c2ccc(NC(=O)c3ccc(F)cc3)cc2)c1C	x	3%	x	x	x	6%
COc1ccc(C(=O)Nc2cc(Cl)ccc2OC(=O)c2ccc(OC)cc2)cc1	24%	u	u	3.5µM*	u	u
O=C1NC(=S)S/C1=C\c1cc2ccccc2nc1N1CCCCC1	x	16µM*	-3%	-4%	-1%	-15%
Cc1nc(NC(=O)c2cncc(Br)c2)ccc1Br	x	u	u	u	0%	5%
CC1=C(C#N)C(=O)NC(=O)/C1=C\c1ccc(-c2ccc(C)cc2[N+](=O)[O-])o1	-4%	0%	1%	4%	27µM*	1%
COc1cc(OC)c(C(=O)OCC(=O)Nc2nnc(-c3ccccc3)o2)cc1OC	x	4%	-3%	0%	0%	-5%
Cc1csc(=S)n1-c1ccccc1	19%	-8%	-5%	-2%	4%	1%
O=C(COC(=O)CNC(=O)C1CCCCC1)Nc1ccc2c(c1)OCCO2	-3%	1%	2%	0%	19µM*	6%
CCc1cc(C(=O)O)c(NC(=O)c2cc(OC)c(OC)c(OC)c2)s1	-33%	u	-1%	-1%	8.5µM*	u
O=C(Cc1ccccc1F)N1CCN(S(=O)(=O)c2ccc(Cl)cc2)CC1	x	-1%	3%	1%	0%	-1%
COc1cc(/C=C2\SC(N3CCC(C)CC3)=NC2=O)ccc1O	x	u	23%	9%	11µM*	18µM*
CCN(C(=O)c1cc2c(=O)oc3ccccc3c2s1)c1ccccc1F	x	x	x	x	-17%	x
CC(C)(C)/C(O)=C/c1nc2ccccc2[nH]c1=O	2%	9%	1%	-1%	0%	0%
Cc1cc(C(=O)CN2C(=O)c3ccccc3C2=O)c(C)n1Cc1cccs1	14µM*	u	0.4µM*	0.5µM*	0.85µM*	u
COc1ccc(-c2cc(C(=O)N/N=C/c3cccnc3)c3cc(C)cc(C)c3n2)cc1	x	u	-2%	-7%	7.6µM*	-5%
Cc1ccc(-c2nc(N/N=C/c3ccccc3[N+](=O)[O-])c3ccccc3n2)cc1	u	u	3.5µM*	1.6µM*	0.76µM*	20%
CCOc1ccc(N/C=C/C(=O)c2ccc(OC)cc2)cc1	x	u	u	u	1.2µM*	9%
COc1ccc(NC(=O)Nc2ccccn2)cc1OC	x	u	19%	24%	19µM*	u
COc1cccc(NC(=O)CNC(=O)[C@@H]2Cc3ccccc3CN2C(=O)OC(C)(C)C)c1	x	1%	-4%	-8%	1%	-2%
Cc1cc(Br)cc(C)c1NC(=O)c1cnc2ccccn2c1=O	-8%	x	x	x	-2%	x
N#Cc1c(NC(=O)c2cccc(S(=O)(=O)Nc3ccc(C(=O)O)cc3)c2)sc2c1CCCC2	x	u	0%	-1%	19µM*	8%
c1cn2cc(CSC3CCCCC3)nc2s1	14µM*	u	4µM*	3.2µM*	12µM*	2.3µM*
Cc1cc(Cl)c(S(=O)(=O)N/N=C/c2ccc3c(c2)OCO3)c(Cl)c1	u	u	12%	16%	15µM*	6%
COc1cccc(C(=O)NC23CC4CC(CC(C4)C2)C3)c1	x	2%	4%	3%	17µM*	10%
COc1ccc(CCC(=O)NCc2nc3cccnc3n2Cc2ccccc2)cc1	x	x	x	x	1%	x
SMILES	SMN2 splice up	ELG1 repair inh	Rab9 promoter act	NPC1 prom act	FLuc counter	ELG1 genotox
CCC(=O)N1CCc2cc(CNS(=O)(=O)c3cc(Cl)ccc3OC)ccc21	x	x	x	x	-2%	x
O=C(CSCc1c(Cl)cccc1Cl)Nc1ccc2c(c1)OCCO2	18%	-2%	8%	13%	17µM*	12%
C=CCn1c(SCC(=O)Nc2cc(C)on2)nc2sc3c(c2c1=O)CCCC3	13µM*	-2%	-1%	-1%	-1%	-1%
Cc1cccc(C(=O)Nc2sc3c(c2C(=O)Nc2ccccc2)CCC3)c1	-12%	x	x	x	u	x
CCS(=O)(=O)N1CCCc2cc(C(=O)Nc3cc([N+](=O)[O-])ccc3C)ccc21	x	x	x	x	-14%	x
CC1CC(C)CN(S(=O)(=O)c2ccc(C(=O)Nc3nnc(-c4cccs4)o3)cc2)C1 (stereo not given)	-74%	5.8µM*	-18%	-27%	0%	-16%
COc1cc(O)oc1C=Nc1ccccc1	-7%	4%	14%	4%	-10%	1%
COc1ccc(CCNC(=O)CSc2nnc3ccc(-c4ccccn4)nn23)cc1OC	x	u	0%	1%	5%	-4%
CS(=O)(=O)c1ccc(Cl)c(NC(=O)COc2ccc3c(c2)CCC3)c1	x	0%	-7%	-2%	2%	u
O=C(Nc1ccc(-c2noc(-c3cccs3)n2)cc1)c1cccnc1	1.3µM*	u	0.45µM*	1µM*	4.8µM*	u

Assay outcomes deposited in PubChem BioAssay by National Center for Advancing Translational Sciences (NCATS).
